# Y pestis TopoI: Yersinia pestis topoisomerase I inhibitors, primary screen, biochemical, cleavage product accumulation, plate reader, single point; hit rate 0.064% among 360,000; DNA topoisomerase I (Yersinia pestis CO92); Y. pestis Topo-I cleavage product accumulation; activity, % at 10 µM; AID 504884, 2011; in the data active = activity above about 50%, passing the limit was not always enough
# Mtb hypoxia inh: PubChem AID 1159583. fluorescence inhibition, % (no concentration beside the values). hit rate 0.1% among 300,000. M. tuberculosis hypoxia-regulated fluorescent reporter, fluorescence; in the data active = fluorescence inhibition mostly above about 23%, no sharp cut-off; inactive = mostly below about 17%
# ugtP null kill: growth inhibition of ugtP-null S. aureus, primary screen, RN4220 ugtP deletion, OD600; 16 h; growth inhibition, % (no concentration beside the values); hit rate 0.54% among 330,000; AID 1259309, 2017; in the data active = growth inhibition above about 68%
# Mtb BioA inh: M. tuberculosis BioA enzyme inhibitors, primary screen, biochemical, plate reader, single point, HTS. inhibition, % at 9.99 µM. hit rate 0.096% among 360,000. purified M. tuberculosis BioA enzyme. 7,8-diaminopelargonic acid synthase BioA (Mycobacterium tuberculosis); in the data active = inhibition above about 40%
# TcdB inh: TcdB glycohydrolase inhibitors, primary screen, biochemical, single point, plate reader. TcdB glycohydrolase enzymatic assay. inhibition, % at 9.99 µM. hit rate 0.24% among 350,000. AID 652162, 2013; in the data active = inhibition above about 10%
# RN4220 kill: growth inhibition of S. aureus RN4220, primary screen, OD600; 16 h; inhibition, % (test concentration not listed); hit rate 0.33% among 330,000; AID 1259311, 2017; in the data active = inhibition above about 85%
# Hits are given with their value; . = inactive; / = no result shown. Only some compounds are listed: those with a hit (about 0.75% of all), similar ones and a draw of the others.
SMILES,Y pestis TopoI,Mtb hypoxia inh,ugtP null kill,Mtb BioA inh,TcdB inh,RN4220 kill
CCC(=O)Nc1ccc2c(c1)OC[C@H](C)N(C(=O)NC(C)C)C[C@@H](C)[C@@H](OC)CN(C)C2=O,/,/,/,.,11,/
CC#CCN1c2ccccc2[C@]23CC(C(=O)OC)N(C(=O)OCC)C2=NC(C(=O)OC)=C(C(=O)OC)C13 (some centres undefined),/,.,.,/,/,.
CCOc1ccc(NC(=S)NC(=O)/C=C/c2ccc(Br)cc2)c([N+](=O)[O-])c1,.,.,.,.,.,.
CCN1C(=Cc2ccc3ccccc3[n+]2CC)C=Cc2ccccc21,/,/,99.8,/,/,100.2
CCN1C(=O)/C(=C2\C=Cc3ccccc3N2CC)SC1=S,.,37,.,/,/,.
CC(C)C(NS(=O)(=O)c1ccccc1)C(=O)OCC(=O)NC(=O)c1cccn1C (centres undefined),/,.,.,/,/,.
COc1cc(OC)c([C@H]2C=C(C)[C@H]3C[C@@H]2C3(C)C)c(OC)c1,.,.,94,.,.,.
O=C1/C(=C\c2ccc(O)cc2)SC(=S)N1Cc1ccccc1,.,/,/,.,.,/
COc1ccc(Br)cc1C=NNC(=O)c1ccc(COc2ccc3c(c2)CCC3)o1,/,/,.,/,/,.
CNC(C(=O)c1ccccc1)C(OC)c1ccccc1 (centres undefined),.,/,.,.,/,.
CNC(=O)C[C@H]1CC[C@@H]2[C@H](COc3ccc(NS(=O)(=O)c4ccccc4C)cc3C(=O)N2C)O1,/,/,/,.,12.4,/
CCCC(=O)N1CCN(Cc2ccc3c(c2)OCO3)CC1,.,.,.,.,/,.
CC(O)C1CNC(=S)N1CCc1cccc(F)c1 (centres undefined),/,.,.,/,/,.
CCCCCc1ccc(OCCC[n+]2ccccc2)c(CCCCC)c1,.,/,100.1,/,.,99.0
CCC(C)C(CNC)NCC(Cc1cccc2ccccc12)NCCc1cccc(C(F)(F)F)c1 (centres undefined),/,/,100,/,/,101
NC(=NO)c1nc(N2CCCC2)nc(N(c2ccccc2)c2ccccc2)n1,/,/,.,/,/,.
O=C(NCc1ccccc1)[C@@H]1CCCN1C(=O)[C@@H]1CCCN1C(=O)c1cccs1,/,/,/,/,12,/
O=C(C1=CC(c2ccccc2)CC(OCc2ccc(CO)cc2)O1)N1CCN(Cc2ccccc2)CC1 (centres undefined),/,.,.,/,/,.
O=C(c1cccs1)N(Cc1ccco1)c1nc(-c2ccc(F)cc2)cs1,.,.,92,.,/,.
CC(C)=CCC12Oc3cc(O)ccc3C1(O)Oc1cc3c(c(O)c1C2=O)C=CC(C)(C)O3 (centres undefined),/,/,97,/,/,.
O=C(NCc1ccncc1)[C@@H]1CCCN1C(=O)[C@@H]1CCCN1,/,/,/,/,12,/
O=C1C=C(c2ccc(-c3ccccc3)c(F)c2)CC(c2ccc(F)cc2)C1 (centres undefined),/,.,.,/,/,.
COc1ccc([N+](=O)[O-])cc1NC(=O)Nc1ccccc1,.,.,83,.,/,95
O=C(OCC(=O)N1CCCc2ccccc21)c1ccc(C(F)(F)F)cc1,.,.,.,.,10.6,.
COc1cc(/C=C/C(=O)Nc2ccc(OC)c(S(=O)(=O)N3CCOCC3)c2)ccc1OC(F)F,.,.,87,.,.,.
COc1cccc(C(=O)Nc2ccc3c(c2)C(=O)N(C)[C@H]2CC[C@@H](CC(=O)NCC4CC4)O[C@@H]2CO3)c1,/,/,/,.,.,/
O=C(O)c1cn(-c2ccc(F)cc2)c2cc(Cl)c(F)cc2c1=O,.,.,97,.,.,.
CCOc1ccc(C(=O)NN=C(c2ccccc2)c2ccccn2)cc1,/,/,.,/,/,.
O=C(C[C@H]1C[C@@H]2c3cc(NC(=O)c4ccc5c(c4)OCO5)ccc3O[C@@H]2[C@@H](CO)O1)NCc1cccc(F)c1,/,/,/,.,20,/
CCOC(=O)c1cn(-c2ccc([N+](=O)[O-])cc2)c2cc(Cl)c([N+](=O)[O-])cc2c1=O,.,.,.,/,/,.

# High-throughput results (PubChem)
